# From PubChem BioAssay (EPA / NIEHS)
# Results filed as inconclusive are left out. The source made the active and inactive calls. How the source made its calls, unless noted: active means hit-call score of the fitted dose curve at least 0.9, where 1 is the maximum; inconclusive means response in the unintended direction; inactive means score below 0.9.
# What was measured:
# [1] = target: Estrogen receptor (Homo sapiens) (UniProt P03372); assay: OT_ERa_GFPERaERE_0480: Odyssey Thera (OT) 8-hour HeLa Transcription Induction Assay for Estrogen Receptor (AID 2283381; active means hit-call score of the fitted dose curve at least 0.9, where 1 is the maximum; inactive means score below 0.9)
# Outline: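 HeLa cells dosed with compound and imaged by fluorescence microscopy at 8 h; GFP induction from an ERE reporter quantified by high-content image analysis and fitted as gain of signal against DMSO baseline.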
# [2] = target: Estrogen receptor (Homo sapiens) (UniProt P03372); assay: OT_ERa_GFPERaERE_0120: Odyssey Thera (OT) 2-hour HeLa Transcription Induction Assay for Estrogen Receptor (AID 2283382)
# Outline: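 HeLa cells were dosed with test chemical and read 2 hours later for GFP-ERα/ERE-linked fluorescent protein induction by fluorescence microscopy. Gain-of-signal was fitted relative to DMSO baseline, quantified by high content image analysis.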
# [3] = target: Retinoic acid receptor RXR-alpha (Homo sapiens) (UniProt P19793); assay: OT_NURR1_NURR1RXRa_1440: Odyssey Thera (OT) 24-hour HEK293T Protein Complementation Assay for Nurr1/retinoid X receptor (RXR) (AID 2283386)
# Outline: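 HEK293T cells were dosed with compound and read 24 h later by fluorescence intensity in a protein-fragment complementation format, where Nurr1–RXRα interaction reconstitutes a split reporter. Activity was fitted as gain of signal relative to DMSO baseline.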
# [4] = target: Peroxisome proliferator-activated receptor gamma (Homo sapiens) (UniProt P37231); assay: OT_PPARg_PPARgSRC1_0480: Odyssey Thera (OT) 8-hour Protein-Complementation Assay for Peroxisome Proliferator-activated Receptor Gamma / SRC-1 Co-activator (AID 2283387);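 further: nuclear to cytoplasmic split Venus YFP fluorescence ratio reporting PPARg SRC-1 interaction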
# Outline: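 Read-out: 488 nm N/C fluorescence ratio from complemented Venus YFP fragments, ≥350 cells per image, gain-of-signal fitted against DMSO baseline. Fusions of PPARg/SRC-1 with IFP1/IFP2 expressed transiently in HEK293T; compounds applied 8 h.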
# [5] = target: Peroxisome proliferator-activated receptor gamma (Homo sapiens) (UniProt P37231); assay: OT_PPARg_PPARgSRC1_1440: Odyssey Thera (OT) 24-hour Protein-Complementation Assay for Peroxisome Proliferator-activated Receptor Gamma/ SRC-1 Co-activator (AID 2283388);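 further: nuclear to cytoplasmic ratio of reconstituted Venus YFP fluorescence in fixed imaged cells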
# Outline: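 Protein-fragment complementation between PPARg and coactivator SRC-1 was measured by fluorescence imaging in transiently transfected HEK293T cells after 24 h treatment. Signal was quantified as N/C ratio in the 488 nm channel, with DMSO as negative control.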
# [6] = target: Bile acid receptor (Homo sapiens) (UniProt Q96RI1); assay: OT_FXR_FXRSRC1_0480: Odyssey Thera (OT) 8-hour HEK293T Protein-Complementation Assay for Farnesoid X receptor/SRC-1 Co-activator (AID 2283383)
# Outline: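 HEK293T cells expressing FXR and SRC-1 fused to reporter fragments were dosed with compound for 8 h; fluorescence from the reconstituted reporter marked co-activator recruitment. Gain of signal was fitted against the DMSO baseline.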
# [7] = target: Bile acid receptor (Homo sapiens) (UniProt Q96RI1); assay: OT_FXR_FXRSRC1_1440: Odyssey Thera (OT) 24-hour HEK293T Protein-Complementation Assay for Farnesoid X receptor/SRC-1 Co-activator (AID 2283384)
# Outline: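 HEK293T cells were dosed with compound and read 24 h later by fluorescence intensity from protein-fragment complementation reporting FXR/SRC-1 co-activator interaction. Gain of signal was fitted relative to DMSO negative control as baseline.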
# [8] = target: Retinoic acid receptor RXR-alpha (Homo sapiens) (UniProt P19793); assay: OT_NURR1_NURR1RXRa_0480: Odyssey Thera (OT) 8-hour HEK293T Protein Complementation Assay for Nurr1/retinoid X receptor (RXR) (AID 2283385)
# Outline: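 HEK293T cells expressing Nurr1 and RXRα fused to reporter fragments were dosed with compound for 8 hours. Complex formation was read as fluorescence intensity and analysed as gain of signal against DMSO as baseline.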
# [9] = CEETOX_H295R_11DCORT: CeeTox H295R High-throughput Steroidogenesis Assay for 11-Deoxycortisol (11DCORT) (AID 2283432; active means hit-call score of the fitted dose curve at least 0.9, where 1 is the maximum; inactive means score below 0.9); conditions: actives raise or lower the signal
# Outline: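 H295R cells; 10 uM forskolin prestim 48 h; compound in 0.1% DMSO 48 h; media extracted with MTBE; 11-deoxycortisol by LC-MS/MS, 7-point standard curve; gain/loss vs DMSO baseline; viability by MTT in same wells.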
# [10] = CEETOX_H295R_OHPREG: CeeTox H295R High-throughput Steroidogenesis Assay for OH-Pregnenolone (OHPREG) (AID 2283434; active means hit-call score of the fitted dose curve at least 0.9, where 1 is the maximum; inactive means score below 0.9); conditions: actives raise or lower the signal
# Outline: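 Hormone levels in spent medium were measured by tandem mass spectrometry following liquid-liquid extraction. Cells (H295R) had been forskolin-stimulated (10 uM, 48 h) before a 48 h chemical exposure at 0.1% DMSO, with activity fitted in both directions against DMSO.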
# Chain of Estrogen receptor (Homo sapiens) (P03372 whole entry, looked up): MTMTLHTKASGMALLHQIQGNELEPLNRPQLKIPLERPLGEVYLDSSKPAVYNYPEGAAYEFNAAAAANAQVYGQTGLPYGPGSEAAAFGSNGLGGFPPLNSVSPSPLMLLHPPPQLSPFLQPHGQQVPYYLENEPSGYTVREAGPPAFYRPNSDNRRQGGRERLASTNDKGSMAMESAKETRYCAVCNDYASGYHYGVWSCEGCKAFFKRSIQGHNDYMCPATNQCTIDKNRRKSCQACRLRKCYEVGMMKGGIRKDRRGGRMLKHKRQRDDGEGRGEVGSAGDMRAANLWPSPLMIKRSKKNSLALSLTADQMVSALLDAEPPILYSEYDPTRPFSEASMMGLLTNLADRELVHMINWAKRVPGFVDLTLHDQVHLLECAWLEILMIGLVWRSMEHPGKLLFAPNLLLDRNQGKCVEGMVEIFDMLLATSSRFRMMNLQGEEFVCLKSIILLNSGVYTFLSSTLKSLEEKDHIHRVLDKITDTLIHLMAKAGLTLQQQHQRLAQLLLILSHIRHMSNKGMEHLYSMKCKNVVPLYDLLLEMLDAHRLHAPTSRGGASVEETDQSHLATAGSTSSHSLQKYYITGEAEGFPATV
# Chain of Bile acid receptor (Homo sapiens) (Q96RI1 whole entry, looked up, the tested form may be a part): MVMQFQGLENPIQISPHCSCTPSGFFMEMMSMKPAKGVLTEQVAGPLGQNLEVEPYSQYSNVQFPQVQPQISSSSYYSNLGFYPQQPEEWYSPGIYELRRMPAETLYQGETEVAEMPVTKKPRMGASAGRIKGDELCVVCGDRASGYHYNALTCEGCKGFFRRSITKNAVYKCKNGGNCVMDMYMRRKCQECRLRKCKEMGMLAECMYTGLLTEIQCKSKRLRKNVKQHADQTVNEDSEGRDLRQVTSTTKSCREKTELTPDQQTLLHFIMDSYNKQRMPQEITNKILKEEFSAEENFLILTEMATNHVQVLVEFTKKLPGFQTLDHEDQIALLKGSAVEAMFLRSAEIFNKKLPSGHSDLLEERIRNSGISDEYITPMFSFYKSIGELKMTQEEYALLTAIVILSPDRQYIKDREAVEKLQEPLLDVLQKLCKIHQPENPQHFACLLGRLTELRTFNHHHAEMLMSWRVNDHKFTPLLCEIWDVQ
# Chain of Peroxisome proliferator-activated receptor gamma (Homo sapiens) (P37231 whole entry, looked up, the tested form may be a part): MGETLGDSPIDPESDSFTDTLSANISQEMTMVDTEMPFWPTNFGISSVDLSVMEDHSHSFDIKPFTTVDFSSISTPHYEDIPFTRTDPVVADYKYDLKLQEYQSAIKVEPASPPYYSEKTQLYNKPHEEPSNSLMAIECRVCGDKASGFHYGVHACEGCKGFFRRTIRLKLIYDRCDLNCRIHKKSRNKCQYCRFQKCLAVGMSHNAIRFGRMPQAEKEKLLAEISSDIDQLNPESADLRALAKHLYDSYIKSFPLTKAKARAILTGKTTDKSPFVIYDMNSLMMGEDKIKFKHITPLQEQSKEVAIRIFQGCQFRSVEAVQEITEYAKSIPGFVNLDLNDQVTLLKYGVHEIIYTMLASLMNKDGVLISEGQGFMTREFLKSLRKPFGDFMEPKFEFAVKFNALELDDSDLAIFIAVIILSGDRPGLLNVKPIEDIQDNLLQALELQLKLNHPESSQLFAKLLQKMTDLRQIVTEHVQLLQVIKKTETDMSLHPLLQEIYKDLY
# Chain of Retinoic acid receptor RXR-alpha (Homo sapiens) (P19793 whole entry, looked up, the tested form may be a part): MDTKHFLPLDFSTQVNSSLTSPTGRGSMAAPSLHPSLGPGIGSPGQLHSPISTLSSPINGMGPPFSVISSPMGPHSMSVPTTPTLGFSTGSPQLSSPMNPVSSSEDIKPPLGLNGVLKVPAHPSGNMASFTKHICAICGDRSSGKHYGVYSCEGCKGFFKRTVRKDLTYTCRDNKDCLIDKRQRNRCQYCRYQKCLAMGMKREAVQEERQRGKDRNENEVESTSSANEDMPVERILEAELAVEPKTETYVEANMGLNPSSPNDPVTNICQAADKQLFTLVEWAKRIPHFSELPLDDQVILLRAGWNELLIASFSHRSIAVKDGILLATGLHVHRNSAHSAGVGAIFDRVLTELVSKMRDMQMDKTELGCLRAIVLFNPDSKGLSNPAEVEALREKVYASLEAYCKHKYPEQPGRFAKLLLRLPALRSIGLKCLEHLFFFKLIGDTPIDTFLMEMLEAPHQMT
compound,measurement,setting,value
CS(=O)(=O)OCCCCOS(C)(=O)=O,outcome,[1],inactive
same,outcome,[2],inactive
same,outcome,[3],inactive
same,outcome,[4],inactive
same,outcome,[5],inactive
CC(C)CC(C)CC(O)CC(C)C (stereo unspecified),outcome,[6],inactive
same,outcome,[7],inactive
same,outcome,[3],inactive
same,outcome,[4],inactive
same,outcome,[5],inactive
O=C1NC2NC(=O)NC2N1 (stereo unspecified),outcome,[6],inactive
same,outcome,[7],inactive
same,outcome,[8],inactive
same,outcome,[3],inactive
same,outcome,[4],inactive
Cc1cc(=O)oc2cc(N(C)C)ccc12,AC50,[6],50 µM (active)
same,AC50,[7],50 µM (active)
same,outcome,[3],inactive
same,outcome,[4],inactive
same,outcome,[5],inactive
same,outcome,[9],inactive
same,AC50,[10],45.6 µM (active)
CCc1cc(C(C)(C)C)c(O)c(C(C)(C)C)c1,AC50,[6],33.6 µM (active)
same,outcome,[7],inactive
same,AC50,[8],83.8 µM (active)
same,AC50,[3],86.2 µM (active)
same,outcome,[4],inactive
same,outcome,[9],inactive
same,outcome,[10],inactive
CCOC(=O)c1ccc(N)cc1,outcome,[6],inactive
same,AC50,[7],20.2 µM (active)
same,outcome,[8],inactive
same,AC50,[3],31.8 µM (active)
same,outcome,[4],inactive
same,outcome,[5],inactive
O=C(CC(=O)c1ccccc1)c1ccccc1,outcome,[6],inactive
same,outcome,[7],inactive
same,outcome,[8],inactive
same,AC50,[3],81.5 µM (active)
same,outcome,[4],inactive
CCCCOC(=O)CCCCCCCC(=O)OCCCC,outcome,[6],inactive
same,outcome,[8],inactive
same,outcome,[3],inactive
same,outcome,[4],inactive
same,outcome,[5],inactive
c1ccc(Oc2ccccc2)cc1,outcome,[6],inactive
CCCCCCC(=O)c1ccccc1,outcome,[6],inactive
same,outcome,[7],inactive
same,outcome,[8],inactive
same,outcome,[3],inactive
same,outcome,[4],inactive
CCCCCC(C=O)=Cc1ccccc1,outcome,[6],inactive
same,outcome,[7],inactive
same,outcome,[4],inactive
same,outcome,[5],inactive
CC(C)c1ccccc1O,outcome,[6],inactive
same,outcome,[3],inactive
CCCCCCCCCCCCCC(=O)OCC(O)CO (stereo unspecified),AC50,[6],79.8 µM (active)
same,AC50,[7],82.9 µM (active)
same,outcome,[3],inactive
CCCCCCCCCCCCN1CCCCCC1=O,AC50,[6],11.3 µM (active)
same,AC50,[8],44.3 µM (active)
OCc1cccc(Oc2ccccc2)c1,outcome,[6],inactive
same,outcome,[7],inactive
same,outcome,[4],inactive
same,outcome,[10],inactive
CCCC(C)=O,outcome,[6],inactive
same,outcome,[7],inactive
same,outcome,[8],inactive
same,outcome,[3],inactive
same,outcome,[4],inactive
CCOC(=O)[C@@H](C)Oc1ccc(Oc2nc3ccc(Cl)cc3o2)cc1,AC50,[6],24 µM (active)
same,AC50,[7],50 µM (active)
same,outcome,[8],inactive
same,outcome,[3],inactive
same,outcome,[4],inactive
same,outcome,[9],inactive
same,outcome,[10],inactive
Nc1ccccc1[N+](=O)[O-],outcome,[6],inactive
same,outcome,[7],inactive
same,outcome,[3],inactive
same,outcome,[4],inactive
CCCCC1CCC(O)CC1 (stereo unspecified),outcome,[6],inactive
same,outcome,[7],inactive
same,outcome,[3],inactive
same,outcome,[4],inactive
same,outcome,[5],inactive
CCCCCCCCCC(=O)OC,outcome,[6],inactive
same,outcome,[7],inactive
same,outcome,[3],inactive
same,outcome,[4],inactive
O=C(Nc1ccc2c(O)c(N=Nc3ccc(N=Nc4ccc(S(=O)(=O)O)cc4)cc3)c(S(=O)(=O)O)cc2c1)c1ccccc1,outcome,[1],inactive
same,outcome,[2],inactive
same,outcome,[3],inactive
same,outcome,[4],inactive
same,outcome,[5],inactive
CCCCCCCCN1CCCC1=O,AC50,[6],50 µM (active)
same,outcome,[7],inactive
same,outcome,[8],inactive
same,outcome,[3],inactive
same,outcome,[4],inactive
same,outcome,[5],inactive
same,outcome,[9],inactive
same,outcome,[10],inactive
CC1CCC(C(C)C)C(O)C1 (stereo unspecified),outcome,[6],inactive
same,outcome,[7],inactive
same,outcome,[3],inactive
same,outcome,[4],inactive
C=CC(=O)OCCCC,outcome,[6],inactive
same,outcome,[7],inactive
same,outcome,[8],inactive
same,outcome,[3],inactive
CC(C)NCC(O)COc1ccc(CC(N)=O)cc1 (stereo unspecified),outcome,[1],inactive
same,outcome,[2],inactive
same,outcome,[3],inactive
same,outcome,[4],inactive
CCCCCCCCCCCC(=O)OCC(O)CO (stereo unspecified),outcome,[1],inactive
same,outcome,[2],inactive
same,outcome,[8],inactive
same,outcome,[3],inactive
same,outcome,[4],inactive
same,outcome,[5],inactive
C=C(C)C(=O)OCCOC1CC2CC1C1C=CCC21 (stereo unspecified),AC50,[6],72.3 µM (active)
same,outcome,[7],inactive
same,outcome,[4],inactive
O=[N+]([O-])c1ccc(O)cc1C(F)(F)F,outcome,[6],inactive
same,AC50,[7],77.1 µM (active)
same,AC50,[3],86.8 µM (active)
same,outcome,[4],inactive
same,outcome,[5],inactive
CC(C)CCCCCCc1ccc(OCCOCCO)cc1,outcome,[1],inactive
same,outcome,[2],inactive
same,outcome,[3],inactive
same,outcome,[4],inactive
same,outcome,[5],inactive
CSCCC=O,outcome,[6],inactive
same,outcome,[7],inactive
same,outcome,[8],inactive
same,outcome,[4],inactive
same,outcome,[5],inactive
CCCCCCCCc1ccc(S(=O)(=O)O)cc1,outcome,[6],inactive
same,outcome,[7],inactive
same,outcome,[4],inactive
O=c1c(O)c(-c2ccc(O)cc2)oc2cc(O)cc(O)c12,outcome,[6],inactive
same,AC50,[7],19.8 µM (active)
same,outcome,[3],inactive
same,outcome,[5],inactive
CCCCCCCCSCCO,AC50,[6],74.1 µM (active)
same,outcome,[7],inactive
same,outcome,[3],inactive
same,outcome,[4],inactive
C=CC(C)(O)CCC=C(C)C (stereo unspecified),outcome,[6],inactive
same,outcome,[7],inactive
same,outcome,[4],inactive
same,outcome,[5],inactive
OCC(O)c1ccccc1 (stereo unspecified),outcome,[1],inactive
same,outcome,[2],inactive
same,outcome,[8],inactive
same,outcome,[3],inactive
COS(=O)(=O)O,outcome,[6],inactive
same,outcome,[3],inactive
